In PubChem BioAssay (Tox21):
Records with an inconclusive call do not appear. Where a call stands in place of a potency, no number is given. Active and inactive are the calls of the source. Unless noted, calls come from the whole dose curve.

Tests used:
[1] = qHTS assay to identify small molecule agonists of the sonic hedgehog signaling (Shh) pathway (AID 1259368);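 note: NIH/3T3-derived 3T3Gli1-Luc cells carrying a stable Gli1-driven firefly luciferase reporter; series mostly up to about 92 µM; nearly all actives have a fitted effect of over 15% in size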
Outline: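 A Gli1 transcriptional response element controlled firefly luciferase in 3T3Gli1-Luc cells. Compounds and a positive control were added 4 hr after plating, and cells were incubated a further 24 hr at 37 C before luminescence detection.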

[2] = qHTS assay to identify small molecule antagonists of the sonic hedgehog signaling (Shh) pathway (AID 1259369); note: nearly all actives have a fitted effect of over 45% in size
Outline: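 For antagonist detection, the reporter line received test compounds together with conditioned medium, incubated 24hr at 37 C, 5% CO2, then luminescence was recorded following 30min room-temperature luciferase reagent incubation.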

[3] = target: Estrogen receptor beta (Homo sapiens) (UniProt Q92731); test: qHTS assay to identify small molecule antagonists of the estrogen receptor beta (ER-beta) signaling pathway (AID 1259378; active = well fitted inhibition curve with a large enough effect in the signal ratio in the repeat runs, not every such curve was filed as active; the % refers to the signal ratio)
Outline: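 ER-beta-UAS-bla HEK293T (GripTite) cells in 2% charcoal-stripped FBS medium were preincubated 6 hr at 37C, dosed with compound, then stimulated with 1 nM E2 (final) for 16 hr; beta-lactamase reporter read by B/G FRET fluorescence after 2 hr substrate loading.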

[4] = qHTS assay to identify small molecule agonists of the androgen receptor (AR) signaling pathway in the presence of an antagonist - cell viability counter screen (AID 1259379; active = well fitted curve in the direction sought with a large enough effect in the repeat runs; an effect the other way counts as inactive or inconclusive;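 note: MDA-kb2 human breast cancer cells carrying an MMTV luciferase reporter; series mostly up to about 92 µM; nearly all actives have a fitted effect of over 25% in size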)
Outline: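 Seed MDA-kb2 at 3,000 cells/well; incubate 5 hr, 37C, 0% CO2. Add nilutamide to 3.0uM final, then pin compounds at 15 concentrations. Incubate 16 hr. Add CellTiter-Fluor at 15 hr, read fluorescence after 1 hr.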

[5] = target: Estrogen receptor (Homo sapiens) (UniProt P03372); test: qHTS assay to identify small molecule agonists of the estrogen receptor alpha (ER-alpha) signaling pathway in the presence of an antagonist (AID 1259383); note: top concentration of the series differs between compounds; nearly all actives have a fitted effect of over 15% in size
Outline: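 Stably transfected VM7Luc4E2 reporter cells, kept 5 days in charcoal-stripped serum, received ICI-182,780 at 10.0nM final before compound addition. Following 22hr incubation at 37C and 5% CO2, luciferase signal was read by luminescence.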

[6] = qHTS assay to identify small molecule agonists of the estrogen receptor alpha (ER-alpha) signaling pathway in the presence of an antagonist - cell viability counter screen (AID 1259386; active = well fitted curve in the direction sought with a large enough effect in the repeat runs; an effect the other way counts as inactive or inconclusive;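 note: series mostly up to about 92 µM; cells exposed to compounds for 22 h at 37 °C before the viability read; nearly all actives have a fitted effect of over 30% in size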)
Outline: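 Viability counter screen using VM7Luc4E2 (full-length ER-alpha, four ERE-luciferase). The cells were treated with compounds alongside ICI-182,780 10.0nM for 22hr, and live-cell protease fluorescence was quantified with CellTiter-Fluor.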

[7] = qHTS assay to identify small molecule antagonists of the TGF-beta/Smad signaling pathway - cell viability counter screen (AID 1346824; active = well fitted curve in the direction sought with a large enough effect in the repeat runs; an effect the other way counts as inactive or inconclusive; note: nearly all actives have a fitted effect of over 50% in size)
Outline: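 SBE-bla HEK 293T cells were plated overnight at 37 C, then given compounds in DMSO plus TGF-beta1 (added as 0.25 ng/mL solution) for 5 hr. After the bla read, CellTiter-Glo was added to the same wells and luminescence read after 30 min at room temperature.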

[8] = qHTS assay to identify small molecule agonists of the TGF-beta/Smad signaling pathway - cell viability counter screen (AID 1346829; active = well fitted curve in the direction sought with a large enough effect in the repeat runs; an effect the other way counts as inactive or inconclusive; note: top concentration of the series differs between compounds; nearly all actives have a fitted effect of over 45% in size)
Outline: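 Cytotoxicity counter screen: CellTiter-Glo luminescence (30 min, room temperature) measured in the SBE-bla HEK 293T reporter wells after 5 hr compound treatment at 37 C and the 2 hr substrate step.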

[9] = qHTS assay to identify small molecule agonists of the TGF-beta/Smad signaling pathway (AID 1346859; active = well fitted activation curve with a large enough effect in the signal ratio in the repeat runs, not every such curve was filed as active; the % refers to the signal ratio; note: series mostly up to about 77 µM)
Outline: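 Dual-wavelength fluorescence (460/530 nm emission) quantified beta-lactamase expression under the Smad binding element in HEK 293T cells following 5 hr compound treatment at 37 C.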

[10] = target: Thyrotropin-releasing hormone receptor (Homo sapiens) (UniProt P34981); test: qHTS assay to identify small molecule antagonists of the thyrotropin-releasing hormone receptor (TRHR) signaling pathway (AID 1346877; active = well fitted inhibition curve with a large enough effect in the repeat runs, not every such curve was filed as active; note: series mostly up to about 51 µM)
Outline: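 Following an 18 h incubation at 37 °C and a 2 h calcium dye load, TRHR-HEK293 cells were exposed to compound (5 min, room temperature) and challenged with TRH, 1 nM final.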

[11] = qHTS assay to identify small molecule agonists of the estrogen receptor beta (ER-beta) signaling pathway - cell viability counter screen (AID 1259380; active = well fitted curve in the direction sought with a large enough effect in the repeat runs; an effect the other way counts as inactive or inconclusive; note: nearly all actives have a fitted effect of over 30% in size; note: potency is the fitted concentration of half-maximal effect)
Outline: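 CellTiter-Glo read, 30 min RT, same wells as bla assay; cells ER-beta-UAS-bla HEK293T; 16 hr compound, 37C; medium 2% charcoal-stripped FBS.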

[12] = qHTS assay to identify small molecule antagonists of the estrogen receptor beta (ER-beta) signaling pathway - cell viability counter screen (AID 1259382; active = well fitted curve in the direction sought with a large enough effect in the repeat runs; an effect the other way counts as inactive or inconclusive; note: series mostly up to about 92 µM; nearly all actives have a fitted effect of over 55% in size)
Outline: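 In this multiplexed counter screen, cells were seeded at 2,000 per well in medium with 2% charcoal-stripped FBS and incubated 6 hr before compound and 1nM final E2 were added. Sixteen hours later, ATP-based luminescence reported viability.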

[13] = target: Progesterone receptor (Homo sapiens) (UniProt P06401); test: qHTS assay to identify small molecule agonists of the progesterone receptor (PR) signaling pathway (AID 1346784); note: nearly all actives have a fitted effect of over 30% in size
Outline: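 The screen uses PR-UAS-bla HEK 293T cells in charcoal-stripped serum (2%). Compounds are applied for 16 hr at 37C after a 6 hr pre-incubation, and reporter activity is detected with a FRET beta-lactamase substrate after 2 hr at room temperature.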

[14] = target: Progesterone receptor (Homo sapiens) (UniProt P06401); test: qHTS assay to identify small molecule antagonists of the progesterone receptor (PR) signaling pathway (AID 1346795; active = well fitted inhibition curve with a large enough effect in the signal ratio in the repeat runs, not every such curve was filed as active; the % refers to the signal ratio)
Outline: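 After 6 hr plating at 37C in 2% stripped-serum medium, PR-UAS-bla HEK293T cells got compounds, then 1 nM R5020. Sixteen hours later, LiveBLAzer substrate was applied for 2 hr at room temperature and fluorescence was recorded.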

[15] = qHTS assay to identify small molecule antagonists of the progesterone receptor (PR) signaling pathway - cell viability counter screen (AID 1346798; active = well fitted curve in the direction sought with a large enough effect in the repeat runs; an effect the other way counts as inactive or inconclusive; note: nearly all actives have a fitted effect of over 50% in size; note: potency is the fitted concentration of half-maximal effect)
Outline: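 Viability was determined by ATP-based luminescence (CellTiter-Glo) in PR-UAS-bla HEK293T cells cultured in 2% charcoal-stripped serum and incubated 16 hr with compounds under R5020 stimulation.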

[16] = qHTS assay to identify small molecule agonists of the progesterone receptor (PR) signaling pathway - cell viability counter screen (AID 1346799); note: nearly all actives have a fitted effect of over 45% in size; note: potency is the fitted concentration of half-maximal effect
Outline: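 Viability was scored by ATP luminescence (CellTiter-Glo, 30 min, room temperature) in the same wells used for the reporter readout, after 16 hr compound exposure of PR-UAS-bla HEK293T cells.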

[17] = qHTS assay to identify small molecule agonists or antagonists of the thyroid stimulating hormone receptor (TSHR) signaling pathway - wild type cell line counter screen (AID 1259384)
Outline: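 Wild-type HEK293 cells were plated 18 h at 37 C/5% CO2, pin-dosed with compound plus Ro20-1724 medium, held 30 min at room temperature, then given cAMP-d2 and anti-cAMP-cryptate; fluorescence was read after 1 h. Fifteen concentrations, triplicate.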

[18] = target: Thyrotropin receptor (Homo sapiens) (UniProt P16473); test: qHTS assay to identify small molecule antagonists of the thyroid stimulating hormone receptor (TSHR) signaling pathway (AID 1259385); note: nearly all actives have a fitted effect of over 20% in size
Outline: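 TSHR-HEK293 cells were plated and held 18 h at 37C/5% CO2, then given compound plus Ro20-1724 and stimulated with TSH at 1.5 ng/mL final. After 30 min at room temperature, cAMP was detected with cAMP-d2/anti-cAMP-cryptate (1 h) by fluorescence.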

[19] = target: Androgen receptor (Homo sapiens) (UniProt P10275); test: qHTS assay to identify small molecule agonists of the androgen receptor (AR) signaling pathway in the presence of an antagonist (AID 1259381); note: nearly all actives have a fitted effect of over 15% in size
Outline: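 Test compounds at 15 concentrations were incubated for 16hr with MDA-kb2 reporter cells in presence of 3.0uM nilutamide (final). Signal: ONE-Glo luciferase luminescence.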

Sequence of Estrogen receptor beta (Homo sapiens) (Q92731 whole entry, looked up): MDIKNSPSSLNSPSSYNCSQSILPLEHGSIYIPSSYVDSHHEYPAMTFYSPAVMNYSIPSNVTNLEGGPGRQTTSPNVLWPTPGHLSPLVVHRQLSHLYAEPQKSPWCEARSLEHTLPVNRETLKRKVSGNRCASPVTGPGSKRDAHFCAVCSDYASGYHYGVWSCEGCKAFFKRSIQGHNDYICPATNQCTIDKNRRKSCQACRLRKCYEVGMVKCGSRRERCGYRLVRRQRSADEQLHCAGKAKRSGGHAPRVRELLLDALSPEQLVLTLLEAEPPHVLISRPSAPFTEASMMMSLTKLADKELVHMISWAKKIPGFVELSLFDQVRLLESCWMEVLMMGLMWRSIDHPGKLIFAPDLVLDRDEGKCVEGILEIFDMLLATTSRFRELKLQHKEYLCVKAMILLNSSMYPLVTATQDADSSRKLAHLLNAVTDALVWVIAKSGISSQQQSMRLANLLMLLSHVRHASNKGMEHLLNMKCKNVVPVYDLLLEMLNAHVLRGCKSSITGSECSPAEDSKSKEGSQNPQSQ
Sequence of Progesterone receptor (Homo sapiens) (P06401 whole entry, looked up): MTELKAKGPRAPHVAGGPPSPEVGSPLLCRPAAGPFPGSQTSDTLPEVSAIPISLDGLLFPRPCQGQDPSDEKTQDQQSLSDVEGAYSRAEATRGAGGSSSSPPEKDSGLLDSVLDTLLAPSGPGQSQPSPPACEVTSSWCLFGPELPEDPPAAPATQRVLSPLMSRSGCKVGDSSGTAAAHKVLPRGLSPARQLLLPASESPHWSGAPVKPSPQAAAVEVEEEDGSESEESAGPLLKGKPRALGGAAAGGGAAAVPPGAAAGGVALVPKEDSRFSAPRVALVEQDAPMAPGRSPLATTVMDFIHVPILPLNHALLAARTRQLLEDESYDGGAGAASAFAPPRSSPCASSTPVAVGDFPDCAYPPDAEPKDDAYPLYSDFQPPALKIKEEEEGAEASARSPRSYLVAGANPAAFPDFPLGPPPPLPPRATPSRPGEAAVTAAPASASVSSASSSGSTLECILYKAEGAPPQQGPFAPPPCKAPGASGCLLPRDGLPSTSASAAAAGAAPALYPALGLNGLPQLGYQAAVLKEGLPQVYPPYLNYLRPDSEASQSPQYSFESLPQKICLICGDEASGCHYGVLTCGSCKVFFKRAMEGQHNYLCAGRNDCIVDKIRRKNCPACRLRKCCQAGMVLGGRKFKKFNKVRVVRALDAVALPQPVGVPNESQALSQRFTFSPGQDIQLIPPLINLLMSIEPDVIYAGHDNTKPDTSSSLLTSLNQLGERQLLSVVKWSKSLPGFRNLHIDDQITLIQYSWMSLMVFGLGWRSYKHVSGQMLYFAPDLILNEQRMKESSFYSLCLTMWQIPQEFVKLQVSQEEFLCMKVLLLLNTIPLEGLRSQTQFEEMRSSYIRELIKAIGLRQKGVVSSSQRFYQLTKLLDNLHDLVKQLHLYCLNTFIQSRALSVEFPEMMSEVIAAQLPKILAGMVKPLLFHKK
Sequence of Thyrotropin receptor (Homo sapiens) (P16473 whole entry, looked up): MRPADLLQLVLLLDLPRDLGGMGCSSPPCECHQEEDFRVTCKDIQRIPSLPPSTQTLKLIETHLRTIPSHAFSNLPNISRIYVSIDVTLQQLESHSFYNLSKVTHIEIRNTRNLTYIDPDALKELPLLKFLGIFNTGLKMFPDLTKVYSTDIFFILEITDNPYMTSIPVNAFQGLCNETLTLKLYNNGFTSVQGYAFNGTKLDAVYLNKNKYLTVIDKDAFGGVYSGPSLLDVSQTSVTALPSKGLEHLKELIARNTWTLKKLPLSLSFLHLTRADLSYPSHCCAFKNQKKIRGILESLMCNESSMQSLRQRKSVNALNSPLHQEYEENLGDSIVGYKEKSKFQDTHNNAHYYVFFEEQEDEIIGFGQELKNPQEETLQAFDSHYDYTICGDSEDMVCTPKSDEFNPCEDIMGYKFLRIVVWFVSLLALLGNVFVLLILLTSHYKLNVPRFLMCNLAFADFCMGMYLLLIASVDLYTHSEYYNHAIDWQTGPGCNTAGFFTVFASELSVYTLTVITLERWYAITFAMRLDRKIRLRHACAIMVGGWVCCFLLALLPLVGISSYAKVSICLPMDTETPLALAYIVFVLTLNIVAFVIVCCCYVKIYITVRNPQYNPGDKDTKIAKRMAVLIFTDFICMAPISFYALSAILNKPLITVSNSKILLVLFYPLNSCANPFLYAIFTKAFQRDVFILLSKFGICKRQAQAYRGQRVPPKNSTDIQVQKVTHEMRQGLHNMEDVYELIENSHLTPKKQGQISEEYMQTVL
Sequence of Androgen receptor (Homo sapiens) (P10275 whole entry, looked up): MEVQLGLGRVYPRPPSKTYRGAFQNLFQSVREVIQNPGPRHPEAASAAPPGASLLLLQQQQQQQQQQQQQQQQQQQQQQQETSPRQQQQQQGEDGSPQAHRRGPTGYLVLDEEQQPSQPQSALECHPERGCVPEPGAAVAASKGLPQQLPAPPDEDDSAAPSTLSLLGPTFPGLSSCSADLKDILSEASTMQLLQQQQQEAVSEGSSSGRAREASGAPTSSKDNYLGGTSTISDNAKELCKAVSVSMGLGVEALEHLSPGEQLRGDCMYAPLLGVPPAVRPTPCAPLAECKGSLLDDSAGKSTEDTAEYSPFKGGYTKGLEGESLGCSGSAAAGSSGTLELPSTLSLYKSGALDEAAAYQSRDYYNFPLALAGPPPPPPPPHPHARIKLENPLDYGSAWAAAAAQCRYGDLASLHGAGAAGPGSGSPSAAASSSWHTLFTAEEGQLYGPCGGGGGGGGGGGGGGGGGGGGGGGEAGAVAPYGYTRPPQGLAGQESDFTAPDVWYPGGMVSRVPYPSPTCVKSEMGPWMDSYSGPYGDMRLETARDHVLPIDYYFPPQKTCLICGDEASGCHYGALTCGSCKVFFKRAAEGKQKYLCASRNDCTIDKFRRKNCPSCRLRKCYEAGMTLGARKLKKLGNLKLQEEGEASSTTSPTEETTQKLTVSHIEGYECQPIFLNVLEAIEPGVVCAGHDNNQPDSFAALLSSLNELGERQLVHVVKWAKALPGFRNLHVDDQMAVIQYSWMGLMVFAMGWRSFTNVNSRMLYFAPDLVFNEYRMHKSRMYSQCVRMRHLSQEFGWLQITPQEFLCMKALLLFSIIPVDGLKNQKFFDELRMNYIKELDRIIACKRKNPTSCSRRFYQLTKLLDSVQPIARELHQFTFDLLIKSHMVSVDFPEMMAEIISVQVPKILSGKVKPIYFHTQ
Sequence of Thyrotropin-releasing hormone receptor (Homo sapiens) (P34981 whole entry, looked up): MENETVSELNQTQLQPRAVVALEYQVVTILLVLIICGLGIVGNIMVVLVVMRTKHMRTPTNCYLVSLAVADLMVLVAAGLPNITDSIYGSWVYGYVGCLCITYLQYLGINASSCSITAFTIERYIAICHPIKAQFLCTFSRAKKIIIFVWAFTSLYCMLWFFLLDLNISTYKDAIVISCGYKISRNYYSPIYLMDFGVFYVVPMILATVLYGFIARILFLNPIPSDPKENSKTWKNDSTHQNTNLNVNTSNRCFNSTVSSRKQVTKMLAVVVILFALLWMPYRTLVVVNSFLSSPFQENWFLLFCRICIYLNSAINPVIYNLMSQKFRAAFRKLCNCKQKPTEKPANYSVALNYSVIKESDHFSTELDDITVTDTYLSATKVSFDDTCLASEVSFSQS
Sequence of Estrogen receptor (Homo sapiens) (P03372 whole entry, looked up): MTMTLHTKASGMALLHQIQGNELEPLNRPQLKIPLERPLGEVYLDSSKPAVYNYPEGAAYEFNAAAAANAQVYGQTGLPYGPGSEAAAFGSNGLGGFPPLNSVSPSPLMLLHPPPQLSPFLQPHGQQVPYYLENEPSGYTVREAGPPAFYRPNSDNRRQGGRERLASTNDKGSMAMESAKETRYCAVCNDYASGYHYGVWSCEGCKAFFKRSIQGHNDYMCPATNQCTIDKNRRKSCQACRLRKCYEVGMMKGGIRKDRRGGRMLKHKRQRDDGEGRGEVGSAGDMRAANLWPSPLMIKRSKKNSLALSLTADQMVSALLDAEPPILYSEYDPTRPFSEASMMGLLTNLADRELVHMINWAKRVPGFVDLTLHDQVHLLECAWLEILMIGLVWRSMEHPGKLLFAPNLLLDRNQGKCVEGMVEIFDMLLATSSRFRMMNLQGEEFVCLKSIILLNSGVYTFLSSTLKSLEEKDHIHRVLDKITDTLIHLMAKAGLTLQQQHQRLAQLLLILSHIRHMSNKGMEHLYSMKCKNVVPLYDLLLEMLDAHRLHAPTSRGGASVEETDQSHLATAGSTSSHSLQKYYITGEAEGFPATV

Row | SMILES | Potency [1] | Potency [2] | Potency [3] | Potency [4] | Potency [5] | outcome [6] | outcome [7] | outcome [8] | outcome [9] | outcome [10] | Potency [11] | Potency [12] | Potency [13] | Potency [14] | Potency [15] | Potency [16] | outcome [17] | Potency [18] | Potency [19]
1 | Cc1c(C)n(CCN(C)C)c2ccc(C(=O)OCCN(C)C)cc12 | inactive | inactive | inactive | inactive | inactive | inactive | inactive | inactive | inactive | inactive | – | – | – | – | – | – | – | – | –
2 | CC(C)CCOC(=O)CC(C)C | inactive | inactive | – | inactive | inactive | inactive | inactive | inactive | inactive | inactive | inactive | inactive | inactive | inactive | inactive | inactive | – | – | –
3 | CNc1ncnc2nc[nH]c12 | inactive | inactive | – | inactive | inactive | inactive | – | inactive | inactive | inactive | inactive | inactive | inactive | inactive | inactive | inactive | inactive | inactive | –
4 | N#CCc1ccccc1[N+](=O)[O-] | inactive | inactive | inactive | inactive | – | inactive | inactive | inactive | inactive | inactive | – | inactive | inactive | inactive | – | – | inactive | inactive | –
5 | CC(C)CCCC(C)NCCC(C)C (configuration not stated) | inactive | inactive | inactive | inactive | inactive | inactive | inactive | inactive | inactive | inactive | – | – | inactive | inactive | inactive | inactive | inactive | inactive | inactive
6 | CCCCCCOC(=O)c1ccccc1O | inactive | inactive | inactive | inactive | – | inactive | inactive | inactive | inactive | inactive | – | inactive | – | – | 24.3 µM (active) | 30.6 µM (active) | inactive | inactive | inactive
7 | O=C1CC2(CCCC2)CC(=O)N1 | inactive | inactive | inactive | inactive | inactive | inactive | inactive | inactive | inactive | inactive | – | inactive | inactive | inactive | – | inactive | inactive | inactive | inactive
8 | CCCCC1CCCCC(=O)O1 (configuration not stated) | inactive | inactive | – | inactive | inactive | inactive | inactive | inactive | inactive | inactive | inactive | inactive | inactive | inactive | inactive | inactive | inactive | inactive | –
9 | NCCNC(=O)c1ccc(Cl)cn1 | inactive | inactive | – | inactive | inactive | inactive | inactive | inactive | inactive | inactive | inactive | inactive | inactive | inactive | – | inactive | inactive | inactive | –
10 | CCCCCCC(=O)OCC | inactive | inactive | inactive | inactive | inactive | inactive | inactive | inactive | inactive | inactive | – | – | inactive | inactive | inactive | inactive | inactive | inactive | –
11 | NCCN1CCNC1=O | inactive | inactive | – | inactive | inactive | inactive | – | inactive | inactive | – | inactive | inactive | inactive | inactive | inactive | inactive | inactive | inactive | –
12 | COc1cc(CCC(C)=O)ccc1O | inactive | inactive | inactive | inactive | – | inactive | inactive | inactive | inactive | – | – | – | inactive | inactive | – | inactive | inactive | inactive | inactive
13 | CCN1CCCC1CNC(=O)c1cc(S(N)(=O)=O)ccc1OC (configuration not stated) | inactive | inactive | – | inactive | – | inactive | inactive | inactive | inactive | inactive | – | – | inactive | – | – | – | inactive | inactive | inactive
14 | CC(C)c1ccc2oc3nc(N)c(C(=O)O)cc3c(=O)c2c1 | inactive | inactive | – | inactive | inactive | inactive | inactive | inactive | – | inactive | 23.7 µM (active) | – | inactive | inactive | inactive | inactive | – | inactive | –
15 | COC(C(=O)O)c1ccccc1 (configuration not stated) | inactive | inactive | – | inactive | – | inactive | inactive | inactive | inactive | – | inactive | inactive | inactive | inactive | inactive | inactive | inactive | inactive | –
16 | CC(=O)NC(Cc1ccccc1)C(=O)O (configuration not stated) | inactive | inactive | – | inactive | inactive | inactive | inactive | inactive | inactive | inactive | – | inactive | inactive | – | inactive | inactive | inactive | inactive | –
17 | CC(C)CCCC(C)CCCC(C)CCCCC(C)CCCC(C)CCCC(C)C (configuration not stated) | inactive | inactive | – | inactive | – | inactive | inactive | inactive | inactive | – | – | inactive | inactive | inactive | inactive | inactive | inactive | inactive | –
18 | OCCCCCCO | inactive | inactive | – | inactive | – | inactive | inactive | inactive | inactive | inactive | 55.1 µM (active) | – | – | – | 61.9 µM (active) | 19.6 µM (active) | – | – | –
19 | CC(C)c1cccc(C(C)C)c1N | inactive | inactive | – | inactive | inactive | inactive | – | inactive | inactive | inactive | inactive | inactive | inactive | inactive | inactive | inactive | – | – | –
